The text below walks through data of PubChem BioAssay (NCI).

Compounds without any hit were thinned out: in the full panel of roughly 79,000, 15% have a hit. Active and inactive are the calls of the source. No stated cut-off is given here; in the data, active means growth inhibition above about 70%; inactive means the rest.

The first experiment can be described thus: NCI Yeast Anticancer Drug Screen. Data for the bub3 strain (AID 167). The note with it: S. cerevisiae bub3 mutant strain, at 50.0 µM, hits give high values. A digest of the protocol: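 Screening used yeast with an engineered genetic alteration affecting cell cycle control. Compound-exposed cultures were compared with vehicle cultures, and reduced growth was taken as inhibition.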
In the case of `Cc1cccc(C)c1NC(=O)C(=O)/C(=C(\N)c1ccccc1)c1ccccc1`, the growth inhibition is 10.2% (inactive).

Take `CCCC1CN2CCc3cc(OC)c(OC)cc3C2CC1=O` (stereo not drawn): the growth inhibition is 41.1% (inactive). On to `CCC[CH2][Sn]([C]#[C][Sn]([CH2]CCC)([CH2]CCC)[CH2]CCC)([CH2]CCC)[CH2]CCC`, for which the growth inhibition was 99.3% (active). On the same count and under the same terms, the same measure for `O=[N+]([O-])c1cc2c(cc1O)[nH]c1cccc([N+](=O)[O-])c12`: -15.8% (inactive).

The nature of a further experiment: NCI Yeast Anticancer Drug Screen. Data for the mlh1 rad18 strain (AID 175). The note with it: S. cerevisiae mlh1 rad18 strain growth inhibition; at 50.0 µM; hits give high values. Summed up: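 Test agents were incubated with a yeast strain of defined genotype (DNA damage repair defect). Inhibition of growth was derived by comparison with vehicle-exposed cultures.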
Regarding `N#CCC(=O)O`, the growth inhibition was -9% (inactive).

As to `O=C(/C=C(/CC(=O)c1ccccc1)C(=O)c1ccccc1)c1ccccc1`, the growth inhibition was -30.8% (inactive). With `CCCCCCCCCCCCP(=O)(O)O`, the growth inhibition is -10.9% (inactive). On to `O=C1CCC(=O)N1CCc1cccc2ccccc12`, for which the growth inhibition is -9.35% (inactive).

With `O=C(O)/C=C/C(=O)Nc1ccc(Cl)cc1C(=O)c1ccccc1`, the growth inhibition is 20.8% (inactive). Still for that read-out and setting: next, `N[N+]1(CCS(N)(=O)=O)CCOCC1`: 13.5% (inactive). On to `NC(=S)c1ccccn1`, for which the growth inhibition is 26.9% (inactive). Turning to `CC(C)Oc1ccc(CCOC(=O)Nc2cccc3ccccc23)cc1`, the growth inhibition is 9.5% (inactive). With `C[Si](C)(C)O[Si](C)(C)CCl`, the growth inhibition was -34.2% (inactive). Take `CC(C)(C)c1cc(-c2cc(C(C)(C)C)nc(N)n2)nc(N)n1`: the growth inhibition is -16.4% (inactive). Still for that read-out and setting: the same measure for `NC(CSS(=O)(=O)O)C(=O)O` (stereo not drawn): 2.6% (inactive); for `O=[N+]([O-])c1ccc(CN2CCC(C(=S)Nc3ccccc3)=C2c2ccccc2)cc1`: 12.4% (inactive); for `CCCCNC(=O)CCC(NS(=O)(=O)c1ccc(C)cc1)C(=O)NCCCC` (stereo not drawn): -18.7% (inactive). Same read-out and setting: the same measure for `COc1c(C=O)c2c(c(OC)c1OC)-c1ccc(OC)c(=O)cc1[C@@H](NC(C)=O)CC2`: -0.95% (inactive).
